# The list is not random: actives were taken first. Their share in the collection is about 13%.
# USP17 inh: inhibitors of human USP17 deubiquitinase. inhibition, % at 50 µM. actives 6.5% (n = 47,000). AID 1645855, 2021. purified USP17, Ub-rhodamine cleavage fluorescence, 3 h
# USP8 block: inhibitors of human USP8 deubiquitinase. Ubiquitin carboxyl-terminal hydrolase 8 (Homo sapiens), P40818. purified USP8, Ub-rhodamine cleavage fluorescence, 30 min. inhibition, % at 20 µM. actives 4.2% (n = 47,000). AID 1645853, 2021
# UCHL1 inh: inhibitors of human UCHL1 deubiquitinase | inhibition, % at 20 µM | actives 0.2% (n = 47,000) | AID 1645859, 2021 | purified UCHL1, Ub-rhodamine cleavage fluorescence | Ubiquitin carboxyl-terminal hydrolase isozyme L1 (Homo sapiens), P09936
# Target sequence (P09936 whole entry, looked up): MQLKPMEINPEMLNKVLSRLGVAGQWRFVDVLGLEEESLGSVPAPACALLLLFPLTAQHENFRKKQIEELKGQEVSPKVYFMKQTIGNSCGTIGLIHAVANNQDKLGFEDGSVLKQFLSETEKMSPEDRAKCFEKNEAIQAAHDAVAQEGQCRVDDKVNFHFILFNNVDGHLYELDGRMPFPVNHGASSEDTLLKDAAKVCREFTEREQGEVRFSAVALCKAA
# USP10 block: inhibitors of human USP10 deubiquitinase. actives 1.1% (n = 47,000). inhibition, % at 20 µM. AID 1645856, 2021. purified USP10, Ub-rhodamine fluorescence, 60 min. Ubiquitin carboxyl-terminal hydrolase 10 (Homo sapiens), Q14694
# USP7 block: inhibitors of human USP7 deubiquitinase; Ubiquitin carboxyl-terminal hydrolase 7 (Homo sapiens), Q93009; purified USP7, Ub-rhodamine cleavage fluorescence; inhibition, % at 20 µM; actives 0.3% (n = 47,000); AID 1645854, 2021
# USP30 inh: inhibitors of human USP30 deubiquitinase | inhibition, % at 25 µM | actives 5.3% (n = 47,000) | purified USP30, Ub-rhodamine cleavage fluorescence | Ubiquitin carboxyl-terminal hydrolase 30 (Homo sapiens), Q70CQ3
# * marks the source's active call; other numbers are inactive results; i = inactive; / = no result given. No stated cut-off is given here; in the data, active means inhibition above about 30%; inactive means the rest.
SMILES,USP17 inh,USP8 block,UCHL1 inh,USP10 block,USP7 block,USP30 inh
COc1cc(OC)c2cc(C(=O)N[C@@H](Cc3ccccc3)C(=O)O)n(C)c2c1,35.8*,58.4*,1.7,5.6,0.0,0.2
O=C(Cn1cnc(S(=O)(=O)N2CCCC2)c1)N1CCCc2ccccc21,-3.9,-3.3,-0.5,-2.5,0.1,3.2
CCNC(=O)c1nn(-c2ccc(Cl)cc2)c2c(=O)n(C)cnc12,-18.5,-13.7,-6.8,-6.3,-10.3,-45.9
Cc1nc(SCC(=O)Nc2cccc(Cl)c2)c2sc3nc4c(cc3c2n1)COC(C)(C)C4,33.7*,-0.1,1.8,-1.0,/,32.1*
Cc1cccc(NC(=O)Cn2c(=O)n(Cc3ccc(F)cc3)c(=O)c3sccc32)c1,68.6*,4.0,2.2,18.3,6.2,35.3*
Cn1cc(CN2CC[C@H]3C[C@H](C(=O)Nc4cccnc4)O[C@@H]3C2)cn1,/,-26.6,0.6,3.2,7.0,37.0*
CCOc1ccc(S(=O)(=O)Nc2cccc(-n3cnnn3)c2C)cc1,-1.2,2.2,1.9,1.5,0.4,3.3
O=C(Nc1ccccc1-c1nc(-c2ccccn2)no1)c1ccc(Cl)cc1,35.1*,17.6,0.6,6.9,7.0,20.7
COc1ccc(-c2cc(C(F)F)n3ncc(C(=O)Nc4ccc5c(c4)OCCO5)c3n2)cc1,11.0,4.2,2.5,3.2,3.6,55.9*
CCCC(=O)N1c2ncnn2C(c2ccc(C)cc2)CC1c1ccc(OC)cc1 (configuration not stated),-4.7,0.1,-0.4,5.6,-2.1,-2.6
CCOc1ccccc1-c1noc(CCCC(=O)Nc2ccccc2)n1,-10.4,-18.0,0.2,-1.6,0.0,-12.3
O=c1[nH]c(C2CCN(S(=O)(=O)c3ccc(S(=O)(=O)NC4CC4)cc3)CC2)nc2c1nnn2Cc1ccccc1,32.8*,0.3,3.8,22.2,-9.7,38.7*
CN(C)C(Cc1ccccc1)C(=O)c1ccc2c(c1)NC(=O)CO2 (configuration not stated),-0.7,-1.1,1.7,3.6,-14.3,-0.7
Cc1nc2sc(C(=O)Nc3cccc4cccnc34)c(N)c2c(C)c1Cl,1.6,0.1,-1.3,0.8,1.7,-13.0
C/C(=C\c1ccccc1)CN1CCC(O)(c2ccc(C)cc2)CC1,12.8,34.4*,4.3,2.0,-0.8,11.7
CCOCCc1nnc(NC(=O)C(=O)c2cc(C)n(-c3ccc(F)cc3)c2C)s1,6.8,-0.1,0.8,-1.3,5.3,-16.7
CC(=O)NCc1ccc2[nH]c3c(c2c1)CCCC3,-23.7,-7.5,-3.3,-2.3,-4.6,-85.2
O=C(NC1CCCCC1)c1cc(-c2cccnc2)n(-c2ccccc2)n1,-4.2,-11.5,-2.5,1.5,1.1,0.3
Cc1cc(O)ccc1NC(=O)CC(NCCc1ccccc1)C(=O)O (configuration not stated),12.3,30.8*,1.4,2.8,5.8,6.0
Cc1cccc(CNC(=O)c2csc(C(=O)N3CCCC3)n2)c1,1.9,23.4,0.8,1.0,3.4,15.3
CC(C)Cc1nc2sc3c(NCc4ccccc4)ncnc3c2c2c1COC(C)(C)C2,23.1,6.1,3.2,17.5,5.8,63.7*
Cc1ccc(CN2C(=O)CCc3c(C)nc(C4CCCN4C(=O)c4nccn4C)nc32)cc1 (configuration not stated),-8.9,-5.2,-0.5,-7.7,-2.4,-47.8
COc1ccc(C(=O)Nc2cc(OC)c(NC(=O)CN3CCOCC3)cc2OC)cc1,-4.8,58.2*,0.9,-4.9,-5.6,-121.5
CCOc1ccc(NCc2nc3ccccc3n2Cc2ccccc2)cc1,15.7,41.7*,3.4,2.4,-32.4,3.1
COc1ccccc1NC(=O)N1C[C@@H]2OCC(=O)N(Cc3ccccn3)[C@@H]2C1,-1.7,10.3,-2.7,0.5,2.1,-7.8
SMILES,USP17 inh,USP8 block,UCHL1 inh,USP10 block,USP7 block,USP30 inh
CC1=C(C)C(c2c(-c3ccc(C)cc3)[nH]c3ccccc23)N(C(C)(C)C)C1=O (configuration not stated),94.1*,90.2*,13.5,40.6*,31.6*,10.5
CCCCc1nc2sc3c(SCC(=O)Nc4cccc(C)c4)ncnc3c2c2c1CCC2,63.8*,-0.5,-2.7,-1.6,-3.2,-11.9
CSc1nnc(-c2csc(-c3cccc(C(F)(F)F)c3)n2)n1C,68.0*,12.9,2.1,-4.2,4.6,94.1*
COc1cccc(C(=O)Nc2cccc3cnccc23)c1,16.4,23.6,-2.0,-4.7,0.0,-15.4
Cc1cc2nc(/C=C/c3ccccc3)n(Cc3cccc(F)c3)c2cc1C,-5.7,-17.7,5.9,6.5,-3.0,0.0
Cc1ccc(N2CCCS2(=O)=O)cc1NC(=O)COc1ccccc1C,-3.6,-2.3,-0.9,-0.3,-1.7,21.1
Cc1ccc2cc(NC(=O)CC(CC(=O)O)c3ccccc3)ccc2n1 (configuration not stated),53.5*,6.1,4.6,5.8,10.9,/
CN1CCC(N(C)S(=O)(=O)c2ccc(NC(=O)c3cccc(OCc4ccccc4)c3)cc2)CC1,-4.1,-7.5,4.3,-0.3,-18.2,0.1
CCn1cc(-c2cc(C(=O)Nc3cnn(Cc4cccc(F)c4)c3)c3ccccc3n2)cn1,62.9*,-0.7,8.7,1.6,6.3,1.3
CCCCc1nc2sc3c(SCC(=O)Nc4ccc(C)cc4)ncnc3c2c2c1CCC2,0.0,7.0,-2.8,-2.9,1.8,-3.1
CCCCNc1ncnc2c1sc1nc(CCC)c3c(c12)CCC3,53.6*,-4.1,-0.6,-1.4,-0.3,/
Cc1cc(C)cc(OCC(=O)NCC(c2ccco2)N2CCOCC2)c1 (configuration not stated),-26.9,-3.2,0.5,-0.7,-9.2,-45.9
CC1CCCN(S(=O)(=O)c2ccc(-n3cnc(C(=O)N4CCCCC4)c3)nc2)C1 (configuration not stated),-5.2,-0.2,-3.1,1.3,0.0,13.2
CNc1cncc(C2CCCN2C(=O)c2cccc3ncccc23)n1 (configuration not stated),-27.6,-77.9,-5.5,-6.2,-2.2,-89.5
N#CC1(NC(=O)COc2cccc(-n3cnnn3)c2)CCCC1,7.1,9.7,-1.1,-0.4,2.4,19.6
Cc1ccccc1C(=O)Nc1cccc(-n2cnnn2)c1C,-23.9,-3.5,-12.5,-5.5,-6.7,-251.8
c1csc(-c2nc(NCC3CCCO3)c3ccccc3n2)c1 (configuration not stated),31.4*,13.0,4.8,0.0,-3.5,19.9
COc1ccc(N2CCN(Cc3nnnn3Cc3ccc4c(c3)OCO4)CC2)cc1,42.4*,-5.1,-2.7,1.1,-7.8,52.9*
O=C(NCc1ccc2c(c1)OCO2)c1ccc(-c2ccc(N3CCCC3)nn2)cc1,3.3,16.3,1.3,21.7,6.4,0.1
Cc1ccc(-c2noc(-c3ccccc3NC(=O)C3CC3)n2)cc1,4.2,3.6,0.0,0.0,2.1,0.5

# Bioassay records from PubChem.
